FEN1 inh-1: inhibitors of human flap endonuclease 1 | P39748 | Recombinant FEN1 flap cleavage, fluorescence, 15 min | Potency, µM (series often up to 114 µM), without a hit: at the highest dose activity change, negative = inhibition, hits mostly inhibitors | 390,000 tested, 0.35% active | AID 588795; also: % is scaled to controls: 0 for no effect and ±100 for the full control effect; nearly all actives have a fitted effect of over 65% in size
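Concentration–response screening of FEN1 (10 nM): 15 min compound preincubation at room temperature, reaction started with 50 nM substrate and read at 0 and 15 min. Corrected, normalized data were fitted by a four-parameter Hill equation.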
POLB inh: inhibitors of human DNA polymerase beta | P06746 | Pol beta primer extension/strand displacement, fluorescence kinetic | Potency, µM (highest dose often 114 µM), for the others: top-dose activity change, negative = inhibition, usual class: inhibitors | 340,000 tested, 1.3% active; also: % is scaled to controls: 0 for no effect and ±100 for the full control effect
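Pol beta (10 nM) was preincubated with compound for 15 min at room temperature. The reaction was then started with 50 nM substrate and read immediately and after a further 10 min at room temperature.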
Pol kappa inh-1: inhibitors of human DNA polymerase kappa | Q9UBT6 | purified Pol kappa, fluorescent DNA synthesis assay, 10 min | Potency, µM (doses to about 107 µM), for inactives: top-dose activity, negative = inhibition, usual class: inhibitors | 400,000 tested, 0.53% active; also: % is scaled to controls: 0 for no effect and ±100 for the full control effect
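10 nM Pol kappa preincubated 15 min at room temperature with compounds, then reaction started with substrate at 50 nM final. Fluorescence read kinetically at 0 and 10 min; buffer-only wells served as negative control.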
POLI inh: inhibitors of human DNA polymerase iota; Pol iota fluorescent replication assay, 10 min; Potency, µM (top dose mostly 115 µM), inactives show top-dose activity, negative = inhibition, actives largely listed as inhibitors; 390,000 tested, 1% active; Q9UNA4
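Pol iota at 10 nM preincubated 15 min with compounds at room temperature; reaction started with fluorescent substrate, 50 nM final. Fluorescence read kinetically at 0 and 10 min; buffer-only wells as negative control.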
WRN helicase inh-1: WRN helicase (human) inhibition. WRN helicase unwinding, fluorescent forked duplex, kinetic. Potency, µM (highest dose often 114 µM), inactives show top-dose activity change, negative = inhibition, actives largely listed as inhibitors. 360,000 tested, 0.46% active. AID 651768; also: % is scaled to controls: 0 for no effect and ±100 for the full control effect; nearly all actives have a fitted effect of over 55% in size
Target sequence (Q14191 whole entry, looked up): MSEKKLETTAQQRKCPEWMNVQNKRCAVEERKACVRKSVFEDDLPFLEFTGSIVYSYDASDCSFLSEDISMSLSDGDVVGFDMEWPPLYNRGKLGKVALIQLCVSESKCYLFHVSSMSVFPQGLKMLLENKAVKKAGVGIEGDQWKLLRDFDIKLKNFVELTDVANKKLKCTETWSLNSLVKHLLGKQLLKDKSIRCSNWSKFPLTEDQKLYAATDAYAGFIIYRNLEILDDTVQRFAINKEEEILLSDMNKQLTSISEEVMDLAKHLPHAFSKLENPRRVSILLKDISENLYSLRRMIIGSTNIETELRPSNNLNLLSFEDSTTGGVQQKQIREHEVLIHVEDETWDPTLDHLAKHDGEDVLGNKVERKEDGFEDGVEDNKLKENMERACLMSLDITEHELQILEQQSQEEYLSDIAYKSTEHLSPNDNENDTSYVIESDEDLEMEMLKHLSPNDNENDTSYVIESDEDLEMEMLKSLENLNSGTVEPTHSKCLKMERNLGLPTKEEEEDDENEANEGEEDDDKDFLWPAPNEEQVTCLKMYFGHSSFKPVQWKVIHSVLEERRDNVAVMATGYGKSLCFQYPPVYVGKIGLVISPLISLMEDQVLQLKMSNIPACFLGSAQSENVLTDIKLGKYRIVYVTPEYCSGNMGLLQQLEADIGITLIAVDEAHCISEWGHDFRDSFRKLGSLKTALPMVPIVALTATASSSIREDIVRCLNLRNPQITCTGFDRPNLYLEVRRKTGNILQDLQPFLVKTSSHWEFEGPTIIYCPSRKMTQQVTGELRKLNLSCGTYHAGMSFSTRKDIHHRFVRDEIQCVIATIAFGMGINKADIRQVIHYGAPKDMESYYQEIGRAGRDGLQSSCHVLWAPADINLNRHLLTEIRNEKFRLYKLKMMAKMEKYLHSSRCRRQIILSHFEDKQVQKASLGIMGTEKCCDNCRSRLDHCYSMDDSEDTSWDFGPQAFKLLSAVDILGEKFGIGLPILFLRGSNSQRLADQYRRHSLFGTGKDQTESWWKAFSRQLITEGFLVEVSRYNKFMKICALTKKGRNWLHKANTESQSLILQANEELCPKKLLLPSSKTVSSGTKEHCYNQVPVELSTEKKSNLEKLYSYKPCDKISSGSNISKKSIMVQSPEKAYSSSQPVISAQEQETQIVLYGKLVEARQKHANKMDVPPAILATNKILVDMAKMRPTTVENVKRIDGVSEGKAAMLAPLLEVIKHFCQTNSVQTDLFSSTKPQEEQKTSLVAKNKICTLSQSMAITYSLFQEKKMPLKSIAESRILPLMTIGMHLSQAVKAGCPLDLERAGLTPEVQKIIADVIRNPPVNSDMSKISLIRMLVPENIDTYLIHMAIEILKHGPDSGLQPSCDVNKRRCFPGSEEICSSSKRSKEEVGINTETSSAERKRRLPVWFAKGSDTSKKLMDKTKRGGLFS
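Primary qHTS, 1536-well format. 20 nM WRN + compound, 15 min RT; start with 100 nM forked fluorophore/quencher duplex, 2 mM ATP (final); kinetic read ex 525/em 598 nm.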
Pol eta inh-1: DNA polymerase eta (human) inhibition. Q9Y253. recombinant Pol eta, fluorescent DNA replication assay. Potency, µM (top dose mostly 114 µM), for the others: top-dose activity change, negative = inhibition, actives largely listed as inhibitors. 390,000 tested, 1.2% active. AID 588591; also: % is scaled to controls: 0 for no effect and ±100 for the full control effect
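Fluorescent replication assay: 50 nM final substrate added after a 15 min room-temperature compound preincubation with 10 nM enzyme. Signal taken at 0 min and again at 10 min.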
TbPGK inh: blocks T. brucei phosphoglycerate kinase; Potency, µM (highest dose often 57.5 µM), inactives show at the highest dose activity change, negative = inhibition, actives largely listed as inhibitors; shares compounds with Pol kappa inh-1; 500 tested, 79% active; TbPGK coupled GAPDH assay, Kinase-Glo luminescence; also: % is scaled to controls: 0 for no effect and ±100 for the full control effect; nearly all actives have a fitted effect of over 65% in size
POLI cherry-pick: Confirm cherry-picked inhibitors of human polymerase iota | Pol iota primer extension, TAMRA/BHQ fluorescence | AID 720496 | 1,500 tested, 77% active | Potency, µM, usual class: inhibitors | shares compounds with Pol kappa inh-1
Pol kappa inh-2: confirmation of human DNA polymerase kappa inhibitors | shares compounds with Pol eta inh-1 | purified Pol-kappa, fluorescent strand-displacement substrate | Potency, µM, actives largely listed as inhibitors | 920 tested, 76% active | AID 720501
Pol eta inh-2: Pol eta (human) inhibition, cherry-pick confirmation; shares compounds with Pol eta inh-1; Pol eta primer extension, TAMRA/BHQ fluorescence, 10 min; Potency, µM, usual class: inhibitors; 2,600 tested, 64% active; AID 720502
FEN1 inh-2: confirmation of human FEN1 inhibitors; shares compounds with FEN1 inh-1; FEN1 flap cleavage, TAMRA/BHQ2 fluorogenic DNA substrate; Potency, µM, usual class: inhibitors; 880 tested, 79% active; AID 720498; also: nearly all actives have a fitted effect of over 60% in size
WRN helicase inh-2: WRN helicase inhibition, cherry-pick retest. shares compounds with WRN helicase inh-1. WRN helicase DNA unwinding, fluorescence kinetic. Potency, µM (highest dose often 57.1 µM), without a hit: at the top dose activity, negative = inhibition, actives largely listed as inhibitors. 610 tested, 63% active. AID 720497; also: nearly all actives have a fitted effect of over 65% in size
TO DNA binding: DNA binding via thiazole orange displacement; Potency, µM (highest dose often 57.1 µM), inactives show at the highest dose activity change, negative = inhibition, most hits filed as inhibitors; shares compounds with WRN helicase inh-1; AID 720499; 610 tested, 10% active; thiazole orange DNA binding displacement, fluorescence;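 also: drop in dye fluorescence marks compound binding to DNA; % is scaled to controls: 0 for no effect and ±100 for the full control effect; nearly all actives have a fitted effect of over 60% in size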
BLM counter: blocks human BLM helicase in WRN counterscreen. shares compounds with WRN helicase inh-1. Recombinant BLM helicase DNA unwinding, red fluorescence. Potency, µM (highest dose often 57.1 µM), for the others: at the highest dose activity change, negative = inhibition, most hits filed as inhibitors. 610 tested, 60% active. AID 720503; also: nearly all actives have a fitted effect of over 60% in size
* marks the source's active call; other numbers are inactive results; ? = inconclusive; · = no result shown; ! = not active in a repeat; [ ] = remark or other dose. Shown are actives, neighbours in structure and some others; about 2.4% of the full set was active somewhere. Calls follow the shape of the dose curve; as a rule, active = well fitted curve in the direction sought with a large enough effect; inconclusive = small, poorly fitted or top-dose-only effect, or another doubt; inactive = no such curve, though single readings can be large; an effect the other way counts as inactive or inconclusive. Potency is read from the fitted curve at half-maximal effect.

SMILES	FEN1 inh-1	POLB inh	Pol kappa inh-1	POLI inh	WRN helicase inh-1	Pol eta inh-1	POLI cherry-pick	Pol kappa inh-2	Pol eta inh-2	FEN1 inh-2	WRN helicase inh-2	TO DNA binding	BLM counter	others
CCOC(=O)C(O)(NC(=O)c1cccnc1)C(F)(F)F (stereo unspecified)	8%	-19%	0%	14%	10%	-19%	·	·	·	·	·	·	·
CCN(CC)CCCNc1nc2cc(OC)c(OC)cc2c2nc(-c3ccccc3)nn12	13µM*	11µM*	?	7.9µM*	35µM*	?	38*	·	·	6.7*	17µM*	-9%	25%
CC(=O)OCC(NC(=O)C(COCc1ccccc1)NC(=O)OC(C)(C)C)C1OC(n2cc(C)c(=O)[nH]c2=O)C(OC(C)=O)C1OC(C)=O (stereo unspecified)	17%	·	-3%	?	·	·	·	·	·	·	·	·	·
CCN1/C(=C/c2ccc3cc(C)ccc3[n+]2CC)Sc2cc(C)c(C)cc21	32µM*	14µM*	-22%	87%	50µM*	?	42*	·	76*	4.8*	24µM*	22µM*	?
COc1nc(C#N)nc(N2CCCCC2)n1	13%	·	-8%	2%	·	·	·	·	·	·	·	·	·
Cc1ccccc1NC(=O)CSc1nnc(-c2ccco2)n1N	-1%	·	4%	43%	-12%	-13%	·	·	·	·	·	·	·
C=CCn1c(SCC(=O)c2ccc(O)c(O)c2)nnc1-c1ccc(OC)cc1	-1%	·	45µM*	50µM*	28µM*	10µM*	?	·	?	·	17µM*	-4%	?
NNC(=O)c1ccc2[nH]c3c(c2c1)CCCC3	-6%	4%	11%	-10%	0%	-17%	·	·	·	·	·	·	·
C#CCOCCOCCOCCNc1nc(N2CCOCC2)nc(N2CCN(C(=O)Cn3cc(CCCN=C(N)N)nn3)CC2)n1	-1%	-6%	2%	-16%	1%	1%	·	·	·	·	·	·	·
CN(C)c1ccc(C=C2c3ccccc3-c3ccccc32)cc1	-3%	·	-21%	2%	·	·	·	·	·	·	·	·	·
CN1CCN(c2ccc(Nc3c4ccccc4nc4ccccc34)cc2)CC1	·	·	19µM*	·	·	·	42*	30*	·	19*	6.1µM*	7.6µM*	24µM*
O=C1/C(=C/C=C/c2ccco2)SC(=S)N1NS(=O)(=O)c1ccccc1	4µM*	?	4.5µM*	1.8µM*	8.9µM*	1.1µM*	2.7*	·	1.7*	17*	4.8µM*	-18%	7.6µM*	TbPGK inh=4.1µM*
CCOC(=O)C(C)N1C(=O)S/C(=C\c2ccc(-c3ccccc3C(=O)O)o2)C1=O (stereo unspecified)	32µM*	22µM*	-17%	?	25µM*	3.2µM*	17*	3*	17*	·	15µM*	-6%	22µM*
O=S(=O)(c1ccc(F)cc1)N1CCN(c2nc(-c3cccc(Br)c3)nc3ccccc23)CC1	11%	·	2%	-5%	·	·	·	·	·	·	·	·	·
Cc1ccc(-n2cccc2/C=C2\C(=N)N3N=C(c4ccco4)SC3=NC2=O)cc1	22µM*	10µM*	?	20µM*	?	14µM*	?	·	76*	43*	·	·	·
COc1cccc2c1C(=O)c1c(O)c3c(c(O)c1C2=O)CC(O)(C(=O)CO)CC3OC1CC(N(C)C)C(O)C(C)O1 (stereo unspecified)	18µM*	·	?	40µM*	3µM*	?	2.7*	34*	27*	34*	17µM*	171%	27µM*
CCOC(=O)C[C@H]1c2cc(F)ccc2S(=O)(=O)N1Cc1cc(OC)c(OC)c(OC)c1	-4%	·	-1%	9%	·	·	·	·	·	·	·	·	·
COc1ccc(OC)c(-n2c(=O)c3ccccc3c3ccccc3c2=O)c1	3%	-4%	-8%	-2%	?	-23%	·	·	·	·	-15%	-10%	?
Cc1cccc(C(=O)Oc2ccc(/C=N/NC(=O)c3cc(O)cc(O)c3)cc2)c1	?	7.1µM*	50µM*	18µM*	35µM*	7.9µM*	67*	15*	34*	·	22µM*	?	14µM*
C=CC1=C(C(=O)O)N2C(=O)[C@@H](NC(=O)/C(=N\O)c3csc(N)n3)[C@H]2SC1 (stereo in doubt)	-18%	·	?	?	-17%	?	·	·	?	·	·	·	·
Nc1ccc2cc3ccccc3cc2c1	1%	·	10%	50%	0%	-8%	·	·	·	·	·	·	·
CC(C)(C)C1CCc2c(sc(NC(=O)CCC(=O)O)c2C(=O)Nc2ccccc2C(F)(F)F)C1 (stereo unspecified)	?	?	-25%	?	·	?	?	·	·	·	·	·	·
O=c1cc2oc3cc(O)c(O)cc3c(-c3ccccc3[N+](=O)[O-])c-2cc1O	?	0.32µM*	0.79µM*	?	0.75µM*	0.79µM*	0.75*	·	2.1*	?	0.38µM*	?	0.22µM*	TbPGK inh=0.29µM*
